In PubChem BioAssay:
Calls of active or inactive are those of the source.

What was measured:
[1] = test system: PRMT1 (protein arginine N-methyltransferase 1); assay: PRMT1 binders on small-molecule microarrays, primary screen, biochemical, small-molecule microarray, 635 nm fluorescence (AID 1088); conditions: small-molecule microarray binding, higher = more signal;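 further: binding of Prmt1 protein to compounds spotted on small-molecule microarray slides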
[2] = yeast growth modulation, basal conditions, primary screen, YJM789 clinical isolate, OD600, 24 h (AID 1089);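 further: growth of clinical yeast isolate S. cerevisiae YJM 789 seeded 1000 cells per well; test concentration not given here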; conditions: S. cerevisiae YJM789 growth, higher = more signal, called active from +8 up or from −8 down
[3] = fission yeast growth modulation, primary screen, strain 972, OD600, 24 h, no modulator (AID 1090);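 further: basal condition with compound alone and no growth modifier present; test concentration not given here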; conditions: S. pombe 972 growth, higher = more signal, called active from +8 up or from −8 down
[4] = S. cerevisiae growth modulation with rapamycin, primary screen, strain BY4716, OD600, 96 h (AID 1091); conditions: higher = more signal, called active from +8 up or from −8 down; further: test concentration not given here
[5] = molecular target: Torsin-1A-interacting protein 2 (Homo sapiens) (UniProt Q8NFQ8); assay: LULL1 binders on small-molecule microarray, primary screen, cell lysate, human LULL1 lysate, 635/667 nm fluorescence (AID 1092); conditions: hLULL1 lysate binding, 635 nm fluorescence, higher = more signal;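 further: probe is lysate of COS7 cells overexpressing human LULL1; score merges per-feature 667 nm fluorescence with signal-to-noise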
[6] = E. coli growth modulation, two-sided OD650, primary screen, E. coli filamentation project, strain DRC41, 24 h (AID 1093); conditions: OD650, 24 h, higher = more signal, called active from +8 up or from −8 down;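 further: MC1000 strain lacking acrAB efflux and sulA so SOS filamentation is blocked; test concentration not given here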
[7] = small-molecule microarray binders of probe aLefty2, primary screen, biochemical, biotinylated probe, 635/667 nm fluorescence (AID 1094); conditions: higher = more signal;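 further: score merges spot fluorescence near 667 nm with spot signal-to-noise ratio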
[8] = test system: Noggin (protein binding on small-molecule microarray); assay: Noggin binders on small-molecule microarray, primary screen, biochemical, 635/667 nm fluorescence (AID 1095); conditions: 635 nm fluorescence, higher = more signal;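 further: score merges 667 nm feature fluorescence with signal to noise over triplicate slides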
[9] = molecular target: Neurogenic locus notch homolog protein 3 (Homo sapiens) (UniProt Q9UM47); assay: NOTCH3 binders on small-molecule microarray, primary screen, biochemical, 635/667 nm fluorescence (AID 1096); conditions: NOTCH3 binding, 635 nm fluorescence, higher = more signal
[10] = small-molecule microarray binders of probe aEGFR, primary screen, biochemical, biotinylated probe, 635/667 nm fluorescence (AID 1097); conditions: higher = more signal;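 further: probe is a biotinylated anti-EGFR antibody binding compounds printed on slides; score combines fluorescence near 667 nm and signal to noise of each spot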
[11] = test system: Plasmodium falciparum Sir2 (PF13_0152, Sir2A); assay: pfSir2 binders on small-molecule microarrays, primary screen, biochemical, small-molecule microarray, 635 nm fluorescence (AID 1098); conditions: small-molecule microarray binding, fluorescence 635 nm; higher = more signal;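 further: score merges spot fluorescence intensity with its signal-to-noise ratio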
[12] = small-molecule microarray binders of probe aDKK1, primary screen, biochemical, biotinylated probe, 635/667 nm fluorescence (AID 1099); conditions: higher = more signal;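 further: score merges 667nm spot fluorescence with signal to noise across triplicate slides; reference of the scale not given here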
[13] = small-molecule microarray binders of probe aCHRDL2, primary screen, biochemical, biotinylated probe, 635/667 nm fluorescence (AID 1100); conditions: higher = more signal
[14] = splicing luciferase reporter signal modulators, primary screen, spliceosome inhibition project, cell-based, HEK293, splice +/- reporter (AID 1101); conditions: luminescence, 24 h, higher = more signal, called active from +8 up or from −8 down;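 further: HEK293 cells carrying a splicing-competent luciferase reporter gene; test concentration not given here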
[15] = molecular target: Fibroblast growth factor 10 (Homo sapiens) (UniProt O15520); assay: FGF10 binders on small-molecule microarrays, primary screen, biochemical, small-molecule microarray, 635 nm fluorescence (AID 1102); conditions: FGF10 binding, fluorescence 635 nm, higher = more signal
[16] = test system: glycogen synthase kinase-3 (GSK3A per assay name; protocol says GSK3B); assay: GSK3 binders on small-molecule microarrays, primary screen, biochemical, small-molecule microarray, 635 nm fluorescence, GSK3A (AID 1103); conditions: small-molecule microarray binding, fluorescence 635 nm; higher = more signal; further: the record names both GSK3A and GSK3B
[17] = molecular target: Epidermal growth factor receptor (Homo sapiens) (UniProt P00533); assay: EGFR binders on small-molecule microarrays, primary screen, biochemical, small-molecule microarray, 635 nm fluorescence (AID 1104); conditions: EGFR binding, higher = more signal;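 further: score merges 667 nm emission intensity with spot signal to noise over triplicate slides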
[18] = molecular target: Follistatin-related protein 3 (Homo sapiens) (UniProt O95633); assay: FSTL3 binders on small-molecule microarrays, primary screen, biochemical, small-molecule microarray, 635 nm fluorescence (AID 1105); conditions: FSTL3 binding, higher = more signal;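 further: score merges emission near 667 nm and signal to noise per printed spot across three slides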
[19] = molecular target: Dickkopf-related protein 1 (Homo sapiens) (UniProt O94907); assay: DKK1 binders on small-molecule microarrays, primary screen, biochemical, small-molecule microarray, 635 nm fluorescence scan (AID 1106); conditions: DKK1 binding, higher = more signal;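 further: score merges emission near 667 nm with signal to noise over three replicate slides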
[20] = test system: Inhibin beta A chain (activin A); assay: INHBA (activin A) binders on microarrays, primary screen, biochemical, small-molecule microarray, 635 nm fluorescence scan (AID 1107); conditions: small-molecule microarray binding, higher = more signal;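 further: mouse activin A protein probed at 4.33 µg/mL on printed slides; score merges bound-protein fluorescence near 667 nm with spot signal-to-noise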

Chain of Fibroblast growth factor 10 (Homo sapiens) (O15520 whole entry, looked up): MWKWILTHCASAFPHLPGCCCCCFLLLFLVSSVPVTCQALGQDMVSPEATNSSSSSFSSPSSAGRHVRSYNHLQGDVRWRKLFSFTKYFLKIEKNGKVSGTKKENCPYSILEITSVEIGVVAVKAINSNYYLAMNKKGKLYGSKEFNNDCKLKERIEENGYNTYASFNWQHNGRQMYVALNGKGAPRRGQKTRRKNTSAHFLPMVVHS
Chain of Follistatin-related protein 3 (Homo sapiens) (O95633 whole entry, looked up): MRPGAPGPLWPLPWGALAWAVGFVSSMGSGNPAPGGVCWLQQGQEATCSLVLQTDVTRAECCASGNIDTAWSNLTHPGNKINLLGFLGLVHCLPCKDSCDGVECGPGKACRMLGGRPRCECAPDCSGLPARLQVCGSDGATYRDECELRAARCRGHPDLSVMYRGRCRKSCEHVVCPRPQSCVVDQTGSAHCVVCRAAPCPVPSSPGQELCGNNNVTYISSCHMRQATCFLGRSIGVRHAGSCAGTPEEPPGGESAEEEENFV
Chain of Epidermal growth factor receptor (Homo sapiens) (P00533 whole entry, looked up): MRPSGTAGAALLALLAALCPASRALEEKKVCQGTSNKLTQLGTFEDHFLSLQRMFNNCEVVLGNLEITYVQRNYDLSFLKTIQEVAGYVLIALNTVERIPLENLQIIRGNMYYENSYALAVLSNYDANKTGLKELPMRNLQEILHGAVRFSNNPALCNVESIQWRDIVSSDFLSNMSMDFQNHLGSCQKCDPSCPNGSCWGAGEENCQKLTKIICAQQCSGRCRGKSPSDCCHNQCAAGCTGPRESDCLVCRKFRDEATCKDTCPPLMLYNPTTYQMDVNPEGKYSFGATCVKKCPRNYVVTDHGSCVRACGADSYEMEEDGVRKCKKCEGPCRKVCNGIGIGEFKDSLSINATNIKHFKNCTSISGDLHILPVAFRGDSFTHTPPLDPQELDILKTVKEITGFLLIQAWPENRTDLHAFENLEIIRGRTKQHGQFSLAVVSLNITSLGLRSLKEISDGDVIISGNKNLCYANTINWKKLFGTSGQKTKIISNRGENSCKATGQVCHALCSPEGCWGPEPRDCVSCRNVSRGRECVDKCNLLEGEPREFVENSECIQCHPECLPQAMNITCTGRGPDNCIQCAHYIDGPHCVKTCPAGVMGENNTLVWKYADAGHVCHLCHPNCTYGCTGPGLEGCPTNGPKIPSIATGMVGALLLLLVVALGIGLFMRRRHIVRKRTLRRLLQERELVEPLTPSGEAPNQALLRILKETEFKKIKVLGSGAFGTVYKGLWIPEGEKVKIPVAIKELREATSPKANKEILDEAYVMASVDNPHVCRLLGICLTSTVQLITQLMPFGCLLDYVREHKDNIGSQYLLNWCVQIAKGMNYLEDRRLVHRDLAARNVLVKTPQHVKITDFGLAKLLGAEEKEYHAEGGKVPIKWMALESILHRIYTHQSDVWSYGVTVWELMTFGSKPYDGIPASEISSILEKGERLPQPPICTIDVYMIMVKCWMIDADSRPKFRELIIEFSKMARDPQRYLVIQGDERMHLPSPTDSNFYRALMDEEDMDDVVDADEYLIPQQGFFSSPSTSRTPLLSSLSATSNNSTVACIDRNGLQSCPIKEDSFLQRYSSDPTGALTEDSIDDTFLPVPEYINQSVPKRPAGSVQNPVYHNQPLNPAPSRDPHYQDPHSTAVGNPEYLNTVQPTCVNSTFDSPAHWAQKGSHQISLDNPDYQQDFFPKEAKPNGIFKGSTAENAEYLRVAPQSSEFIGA
Chain of Dickkopf-related protein 1 (Homo sapiens) (O94907 whole entry, looked up): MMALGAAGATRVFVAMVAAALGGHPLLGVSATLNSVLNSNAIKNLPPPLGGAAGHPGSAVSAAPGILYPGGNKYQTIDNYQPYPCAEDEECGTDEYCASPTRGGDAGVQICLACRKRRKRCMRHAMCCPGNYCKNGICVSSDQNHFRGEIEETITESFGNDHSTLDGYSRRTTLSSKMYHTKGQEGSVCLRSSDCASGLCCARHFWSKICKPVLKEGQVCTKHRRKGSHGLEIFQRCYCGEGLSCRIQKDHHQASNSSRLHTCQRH
Chain of Neurogenic locus notch homolog protein 3 (Homo sapiens) (Q9UM47 whole entry, looked up): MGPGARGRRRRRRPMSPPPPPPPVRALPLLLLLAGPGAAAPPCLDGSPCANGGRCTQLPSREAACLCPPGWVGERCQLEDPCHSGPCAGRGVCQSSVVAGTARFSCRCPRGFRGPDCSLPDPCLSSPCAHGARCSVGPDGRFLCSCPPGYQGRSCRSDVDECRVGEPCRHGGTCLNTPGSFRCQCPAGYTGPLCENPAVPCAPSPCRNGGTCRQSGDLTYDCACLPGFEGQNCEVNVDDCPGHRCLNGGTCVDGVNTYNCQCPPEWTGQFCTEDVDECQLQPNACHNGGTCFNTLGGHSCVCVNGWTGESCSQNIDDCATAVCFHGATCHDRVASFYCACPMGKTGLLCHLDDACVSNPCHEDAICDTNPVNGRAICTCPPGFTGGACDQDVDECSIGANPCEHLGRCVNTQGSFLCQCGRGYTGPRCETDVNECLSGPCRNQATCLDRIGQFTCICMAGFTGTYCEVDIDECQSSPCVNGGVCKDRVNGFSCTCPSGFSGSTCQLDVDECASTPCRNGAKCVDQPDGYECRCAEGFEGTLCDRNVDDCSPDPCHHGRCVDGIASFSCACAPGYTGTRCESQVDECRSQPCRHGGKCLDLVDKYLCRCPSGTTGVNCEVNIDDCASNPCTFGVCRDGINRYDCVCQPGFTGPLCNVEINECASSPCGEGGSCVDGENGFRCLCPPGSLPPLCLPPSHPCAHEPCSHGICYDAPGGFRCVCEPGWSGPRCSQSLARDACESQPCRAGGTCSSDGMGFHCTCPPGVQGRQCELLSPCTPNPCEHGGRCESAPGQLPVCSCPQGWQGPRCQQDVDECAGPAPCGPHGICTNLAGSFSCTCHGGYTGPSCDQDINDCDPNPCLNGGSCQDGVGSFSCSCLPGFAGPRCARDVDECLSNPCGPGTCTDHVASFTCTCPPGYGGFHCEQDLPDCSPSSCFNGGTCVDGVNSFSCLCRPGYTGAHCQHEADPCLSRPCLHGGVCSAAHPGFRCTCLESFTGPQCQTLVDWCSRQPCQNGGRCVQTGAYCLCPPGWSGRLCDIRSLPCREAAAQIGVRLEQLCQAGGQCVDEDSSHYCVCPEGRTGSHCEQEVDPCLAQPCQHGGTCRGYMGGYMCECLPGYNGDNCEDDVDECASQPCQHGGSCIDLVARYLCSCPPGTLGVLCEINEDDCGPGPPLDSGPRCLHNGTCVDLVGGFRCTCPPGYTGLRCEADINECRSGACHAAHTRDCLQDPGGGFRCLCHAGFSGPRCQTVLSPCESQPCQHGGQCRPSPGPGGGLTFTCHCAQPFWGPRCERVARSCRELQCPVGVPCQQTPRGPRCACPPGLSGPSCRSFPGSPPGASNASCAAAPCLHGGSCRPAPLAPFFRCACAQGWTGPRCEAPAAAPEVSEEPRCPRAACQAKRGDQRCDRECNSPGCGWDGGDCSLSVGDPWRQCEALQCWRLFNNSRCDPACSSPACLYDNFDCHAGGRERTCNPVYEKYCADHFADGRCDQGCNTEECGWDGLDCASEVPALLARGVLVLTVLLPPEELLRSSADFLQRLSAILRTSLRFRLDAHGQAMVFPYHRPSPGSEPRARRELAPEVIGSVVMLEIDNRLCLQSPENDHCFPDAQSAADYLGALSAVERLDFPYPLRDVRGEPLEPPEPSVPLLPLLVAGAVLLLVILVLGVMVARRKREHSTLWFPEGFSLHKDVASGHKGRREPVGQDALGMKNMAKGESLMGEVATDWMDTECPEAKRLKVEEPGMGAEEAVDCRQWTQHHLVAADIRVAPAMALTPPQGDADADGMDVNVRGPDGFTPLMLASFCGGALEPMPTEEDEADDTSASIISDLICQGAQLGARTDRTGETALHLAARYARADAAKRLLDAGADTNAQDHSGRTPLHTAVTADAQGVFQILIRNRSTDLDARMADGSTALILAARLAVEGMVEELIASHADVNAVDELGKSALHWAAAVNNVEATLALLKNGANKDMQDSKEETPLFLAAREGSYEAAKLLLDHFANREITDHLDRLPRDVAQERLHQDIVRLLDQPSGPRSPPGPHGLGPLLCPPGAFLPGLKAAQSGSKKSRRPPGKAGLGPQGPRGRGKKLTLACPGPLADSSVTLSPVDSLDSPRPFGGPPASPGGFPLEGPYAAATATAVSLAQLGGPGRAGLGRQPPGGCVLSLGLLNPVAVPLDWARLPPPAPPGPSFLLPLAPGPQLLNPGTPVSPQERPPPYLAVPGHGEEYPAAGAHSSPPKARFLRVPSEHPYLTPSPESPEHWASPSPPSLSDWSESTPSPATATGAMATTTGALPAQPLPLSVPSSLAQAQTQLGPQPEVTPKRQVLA
Chain of Torsin-1A-interacting protein 2 (Homo sapiens) (Q8NFQ8 whole entry, looked up): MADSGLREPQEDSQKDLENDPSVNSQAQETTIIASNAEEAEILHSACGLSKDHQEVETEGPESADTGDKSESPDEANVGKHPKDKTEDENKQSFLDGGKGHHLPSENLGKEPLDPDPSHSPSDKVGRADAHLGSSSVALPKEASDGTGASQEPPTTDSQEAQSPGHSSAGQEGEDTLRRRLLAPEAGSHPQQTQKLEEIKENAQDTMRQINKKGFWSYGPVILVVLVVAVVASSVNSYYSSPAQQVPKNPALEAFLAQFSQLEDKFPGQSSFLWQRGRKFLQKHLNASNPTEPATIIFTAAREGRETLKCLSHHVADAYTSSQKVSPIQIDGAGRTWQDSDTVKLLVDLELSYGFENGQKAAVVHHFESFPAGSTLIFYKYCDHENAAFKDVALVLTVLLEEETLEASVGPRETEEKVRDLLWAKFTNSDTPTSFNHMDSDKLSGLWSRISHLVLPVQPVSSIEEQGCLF

| SMILES | composite z-score [1] | z-score [2] | z-score [3] | z-score [4] | composite z-score [5] | z-score [6] | composite z-score [7] | composite z-score [8] | composite z-score [9] | composite z-score [10] | composite z-score [11] | composite z-score [12] | composite z-score [13] | z-score [14] | composite z-score [15] | composite z-score [16] | composite z-score [17] | composite z-score [18] | composite z-score [19] | composite z-score [20] |
| --- | --- | --- | --- | --- | --- | --- | --- | --- | --- | --- | --- | --- | --- | --- | --- | --- | --- | --- | --- | --- |
| CO[C@H]1COC(=O)[C@H](C)NC(=O)CC=C[C@@H](C)[C@H](NS(=O)(=O)c2ccc(C)cc2)COC(=O)[C@@H](OCc2ccccc2)C=C[C@@H]1C | 0.229 | 1.22 (inactive) | 0.129 (inactive) | 2.1 (inactive) | -0.569 | 0.176 (inactive) | -0.316 | 0.801 | -0.439 | -0.168 | -0.189 | -0.667 | -0.97 | -0.138 (inactive) | 0.0808 | 0.258 | 0.286 | 0.512 | 1.37 | 0.51 |
| CO[C@H]1COC(=O)[C@@H](C)NC(=O)CC=C[C@@H](C)[C@H](OC)COC(=O)CC=C[C@@H]1C | 1.55 | -1.66 (inactive) | -2.03 (inactive) | -1.67 (inactive) | -0.619 | 1.25 (inactive) | -0.28 | 1.52 | 0.134 | -0.299 | -1.61 | -0.994 | -1.7 | -1.59 (inactive) | 0.518 | 0.442 | -0.805 | 1.34 | 1.2 | 1.62 |
| CCCC[C@@H]1C[C@H]1[C@@H](NC(=O)c1ccccc1)c1ccccc1C(F)(F)F | 1.03 | 0.261 (inactive) | 0.367 (inactive) | 0.0237 (inactive) | 3.38 | 0.151 (inactive) | 0.198 | 0.0984 | 0.961 | -0.123 | 1.15 | 0.526 | 1.05 | -0.261 (inactive) | 0.0165 | 0.415 | -0.279 | -0.0027 | -0.521 | 0.616 |
| CCCC[C@H]1OB(O)C[C@H]2C1=C(COC)C[C@H]1C(=O)N(Cc3ccccc3)C(=O)[C@H]12 | -0.0448 | -0.776 (inactive) | -1.69 (inactive) | -1.69 (inactive) | 0.58 | 2.71 (inactive) | -0.113 | 0.321 | 0.75 | -0.0958 | -0.0105 | 0.0752 | -0.0346 | -1.27 (inactive) | 0.78 | 0.261 | 0.013 | 1.1 | 0.0988 | 0.223 |
| CO[C@H]1COC(=O)[C@H](CCSC)NC(=O)CC=C[C@@H](C)COC(=O)[C@@H](OCc2ccccc2)C=C[C@@H]1C | 1.13 | 0.891 (inactive) | 0.353 (inactive) | 0.97 (inactive) | -0.84 | 0.109 (inactive) | -0.222 | 1.93 | 0.13 | -0.0131 | 0.979 | 0.981 | -1.41 | -0.342 (inactive) | 0.485 | 0.743 | 0.574 | 1.15 | 2 | 0.397 |
| COC(=O)[C@@]1(Cc2ccc(OC)cc2)[C@H]2c3cc(C(=O)N(C)C)n(CCc4ccc(OC)c(Br)c4)c3C[C@H]2CN1C(=O)c1ccccc1 | 1.17 | 0.557 (inactive) | 0.236 (inactive) | 2.82 (inactive) | 3.33 | -0.76 (inactive) | 0.903 | -0.54 | 1.01 | 0.674 | 0.843 | 1.98 | 1.47 | -1.13 (inactive) | 0.77 | 1.02 | -0.405 | 1.04 | -0.884 | 0.463 |
| CC(C)(C)OC(=O)CC[C@@]1(C(=O)NCc2ccccc2)N=C(c2ccc(OCCCO)cc2)O[C@@H]1c1ccccc1 | 1.55 | -5.26 (inactive) | -1.2 (inactive) | 0.264 (inactive) | 3.54 | 1.46 (inactive) | 0.0717 | -0.0633 | 1.1 | 0.045 | 1.64 | 1.29 | 1.31 | -0.791 (inactive) | 0.556 | 1.26 | -0.152 | 0.545 | 0.144 | 0.119 |
| COc1cc2c(cc1OC)CN(C(=O)[C@@H]1[C@H]3C(=O)O[C@H](c4ccccc4)[C@H](c4ccccc4)N3[C@H](c3ccccc3OCCO)[C@@]13C(=O)Nc1ccccc13)CC2 | 1.55 | 2.39 (inactive) | 1.19 (inactive) | 5.58 (inactive) | 1.76 | 1.92 (inactive) | -0.301 | 0.208 | 1.05 | -0.198 | 1.6 | -0.682 | -0.73 | -0.239 (inactive) | 0.748 | 1.29 | 0.0883 | 0.317 | -0.134 | 0.358 |
| COc1ccc(C(=O)Nc2ccc(CN3C(=O)[C@]4(O[C@H](CCn5cc(CCO)nn5)[C@@H]([Si](C)(C)c5ccc(OC)cc5)[C@@H]4C)c4ccccc43)cc2)cc1 | 1.56 | 1.42 (inactive) | -7.78 (inactive) | 1.13 (inactive) | 0.961 | 1.07 (inactive) | 0.201 | 1.65 | 1.08 | 0.14 | 0.814 | 0.3 | 0.589 | 5.66 (inactive) | 0.898 | 1.03 | 0.958 | -0.106 | -0.0456 | 1.11 |
| CO[C@H]1COC(=O)[C@@H](OCc2ccccc2)C=C[C@H](C)[C@@H](OC)COC(=O)[C@H](OCc2ccccc2)C=C[C@@H]1C | -0.374 | -2.92 (inactive) | -2.88 (inactive) | -0.495 (inactive) | -0.233 | -0.255 (inactive) | -0.462 | 0.816 | -0.472 | -0.188 | -0.0155 | -0.46 | -0.984 | -1.8 (inactive) | 0.181 | -0.0762 | -0.207 | 0.172 | 0.123 | -0.381 |
